LT uptake inh: anthrax lethal toxin internalization inhibition; Cells, anthrax lethal toxin internalization, FRET ratio (460/530); Potency, µM (series often up to 40 µM), inactives show top-dose activity change, negative = inhibition, usual class: inhibitors; actives 0.67% (n = 70,000); further: on the % scale 0 is the no-effect control and ±100 the full control effect; nearly all actives have a fitted effect of over 50% in size
AmpC det inh: inhibitors of E. coli AmpC beta-lactamase with detergent | P00811 | purified AmpC, nitrocefin hydrolysis with detergent | Potency, µM (highest dose often 28.7 µM), for the others: at the top dose activity change, negative = inhibition | AID 584 | actives 0.09% (n = 71,000); active means well fitted curve in the direction sought with a large enough effect; inconclusive means small, poorly fitted or top-dose-only effect; further: on the % scale 0 is the no-effect control and ±100 the full control effect
Target sequence (P00811 whole entry, looked up): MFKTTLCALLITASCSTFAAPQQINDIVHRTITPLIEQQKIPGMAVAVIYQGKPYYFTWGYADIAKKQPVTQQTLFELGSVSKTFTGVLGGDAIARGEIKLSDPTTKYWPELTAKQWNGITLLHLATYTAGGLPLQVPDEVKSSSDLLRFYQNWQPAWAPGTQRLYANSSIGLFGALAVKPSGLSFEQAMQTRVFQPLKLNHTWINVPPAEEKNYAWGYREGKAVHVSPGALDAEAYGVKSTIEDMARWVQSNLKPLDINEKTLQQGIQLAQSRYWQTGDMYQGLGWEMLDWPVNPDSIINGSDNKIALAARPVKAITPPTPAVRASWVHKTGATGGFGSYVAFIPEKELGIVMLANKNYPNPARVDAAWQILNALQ
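E. coli AmpC (5.3 nM) in 20 mM phosphate pH 7.0 with 0.01% Triton X-100, preincubated 15 min RT with compound; nitrocefin (2 uL of 800 uM stock) hydrolysis followed by 480 nm absorbance every 20 s over 4 min.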
AmpC inh no det: AmpC beta-lactamase inhibition, detergent-free assay | actives 1.8% (n = 71,000) | Potency, µM (highest dose often 28.7 µM), for inactives: top-dose activity change, negative = inhibition | P00811 | AmpC nitrocefin hydrolysis, absorbance 480 nm, no detergent | AID 585; further: % of control where 0% means no effect
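Enzyme, pH 7.0 phosphate. Compound titrations were pre-incubated with AmpC for 15 min at room temperature before nitrocefin (stock 800 uM) addition; product formation was recorded at 480 nm every 20 s for 4 min.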
Prx2 Sm inh: inhibitors of Schistosoma mansoni peroxiredoxin 2; S. mansoni Prx2 activity coupled to TGR/GSH (TGR is thioredoxin glutathione reductase), NADPH fluorescence loss, qHTS; Potency, µM; actives 0.07% (n = 65,000); AID 448
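Activity is read as the drop in NADPH fluorescence (365/450 nm), recorded every 30 sec for 8 min after H2O2 addition. Prx2 is coupled to TGR-driven NADPH oxidation through glutathione, in phosphate buffer pH 7.4.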
An asterisk follows results filed as active; ? = inconclusive; / = no result shown; [ ] = remark or other dose. Most compounds without a hit are left out; they make up all but 2.4% or so of the library. Unless noted, the call rests on the fitted dose curve. Potency means the concentration at half of the fitted maximal effect.

SMILES	LT uptake inh	AmpC det inh	AmpC inh no det	Prx2 Sm inh
Fc1ccc(C(OCCN2CCN(CCCc3ccccc3)CC2)c2ccc(F)cc2)cc1	?	-6%	13%	>57
O=C(NC1CCCCC1)NC1CCN(S(=O)(=O)c2ccc3c(c2)OCCO3)CC1	?	13%	10µM*[single pt active]	>57
O=c1c(O)c(-c2cc(O)c(O)c(O)c2)oc2cc(O)cc(O)c12	?	-2%	10µM*	>57
CC/C=C1/OC(=O)c2ccccc21	4%	5%	-7%	/
O=C(NCCN1CCC(Cc2ccccc2)CC1)C1CCCN(S(=O)(=O)c2cnc[nH]2)C1 (configuration not stated)	-3%	11%	4µM*[single pt active]	>57
N[C@@H](CSS(=O)(=O)O)C(=O)O	?	-3%	11%	/
COc1cccc(NC(=O)c2nnn(CCc3ccccc3)c2N)c1	?	9%	4µM*[single pt active]	>57
CC(C)c1nccn1Cc1ccc(Cl)cc1Cl	?	-4%[5.75 µM]	9%[5.75 µM]	>57
Cc1cc(Nc2cccc(F)c2)nc(-c2ccccc2O)n1	?	12%	-18%	>57
Cc1nnc(NC(=O)NC(C)N2C(=O)C3C4C=CC(C4)C3C2=O)s1 (configuration not stated)	-7%	-5%	-12%	>57
Cc1ccc(NC(=O)CSc2nnc(Cn3c(=O)sc4ccccc43)n2C)cc1Cl	5%	8%	4µM*[single pt active]	>57
CSc1nc(N)c(C#N)c(-c2ccc(Cl)cc2)c1C#N	?	-4%	?	>57
NC(=O)C[C@H](N)C(N)=O	-10%[8 µM]	-5%[5.75 µM]	-9%[5.75 µM]	>57
COc1ccccc1OCC(=O)N(Cc1nc(-c2ccc(Cl)cc2)no1)C(C)C	?	7%	160%	>57
CCCCCS(=O)(=O)CCCCCCCCCCn1c(-c2ccc(O)cc2)c(C)c2cc(O)ccc21	5µM*	/	/	/
N#CCCn1c(=O)c(-c2ccc(Cl)cc2)nc2cnc(N3CCNCC3)nc21	?	0%	98%	>57
N=C1Sc2ccccc2C2=NCCCN12	0.025µM*	-1%	-13%	>57
CN(C)c1cccc(C(=O)Nc2cccc(F)c2)c1	/	-5%	-13%	>57
Cc1ccc2oc(=O)c3cc(C(=O)NCCN4CCN(C)CC4)sc3c2c1	-17%	14%	4µM*[single pt active]	>57
O=C(O)CC/C=C\C[C@@H]1CO[C@H](c2ccccc2Cl)O[C@@H]1c1ccccc1O	-7%	-1%	27%	>57
CC(=O)c1cc2c(cc1NC(=O)CN1CCN(C(=O)c3ccco3)CC1)OCO2	-6%	11%	4µM*[single pt active]	>57
COc1cccc(C(=O)Nc2cccc(-c3nnc(-c4ccccc4)o3)c2)c1	2µM*	7%	1%	/
COCCNc1nc(C)nc2c1nc(-c1ccccc1)n2CCN1CCCCC1	-10%	9%	24%	/
COCCn1c(=O)c(C)nc2cnc(Nc3ccccc3)nc21	-1%	0%	4%	>57
CCN1C[C@@]2(COC)[C@H](O)C[C@H](OC)[C@@]34[C@@H]5C[C@@]6(O)[C@H](OC(=O)c7ccccc7)[C@H]5[C@@](OC(C)=O)([C@H]([C@@H](OC)[C@H]23)[C@H]14)[C@H](O)[C@@H]6OC	?	-1%	7%	>57
SMILES	LT uptake inh	AmpC det inh	AmpC inh no det	Prx2 Sm inh
COc1ccc(-c2noc(-c3cc(C)cc(C)c3)n2)cc1OC	-25%	8%	1.3µM*[single pt active]	>57
CO/N=C(/C(=O)N[C@@H]1C(=O)N2C(C(=O)O)=C(COC(N)=O)CS[C@H]12)c1ccco1	-6%	0.025µM*	0.01µM*	/
Cc1ccc(OCC(O)CN2CCN(Cc3ccc4c(c3)OCO4)CC2)c(C)c1 (configuration not stated)	?	-4%	92%	>57
C[C@H]1/C=C\CC(=O)OC[C@H](C)C(=O)N2CCC[C@@H]2C(=O)OC1	-9%[8 µM]	/	/	/
COC(=O)c1ccc(C(NC(=O)OCc2ccccc2)/C(=C/[C@@H](C)C(=O)NCc2cc(C)on2)c2cccnc2)cc1 (some centres not stated)	4%	12%	130%	/
CC(C)CC(NS(=O)(=O)c1ccc2c(c1)oc(=O)n2C)C(=O)NC1CCCc2ccccc21 (configuration not stated)	-2%	12%	4µM*[single pt active]	>57
COC(=O)C(/C=C/C(C)Cc1cc(Br)cc(OCc2ccccc2)c1OC)OCc1ccccc1 (configuration not stated)	-22%[8 µM]	/	/	/
CCOC(=O)C1CCCN(c2c(NCCCN3CCCC(C)C3)c(=O)c2=O)C1 (configuration not stated)	-21%	14%	4µM*[single pt active]	>57
CCOC(=O)c1c(NC(=O)Cc2cccs2)sc2c1CCCC2	13µM*	-6%	?	>57
COc1ccc2cccc(N3CCN(CCNC(=O)c4ccc(F)cc4)CC3)c2c1	?	-3%	50%	>57
CN(Cc1ccccc1)C(=O)CCC(=O)N(C)Cc1ccccc1	-1%	-1%	39%	/
NC(N)=NNC(=O)C(=O)O	-3%[8 µM]	-1%[5.75 µM]	8%[5.75 µM]	>57
Oc1ccc2cc(SSc3ccc4cc(O)ccc4c3)ccc2c1	?	0%	16µM*	/
OC[C@H]1NC[C@@H](O)[C@@H](O)[C@H]1O	?	-1%	9%	>57
Cc1ccc(Nc2nc(N3CCOCC3)c3ccccc3n2)cc1	-14%	0%	10%	>57
CCn1c2ccccc2c2cc(CN3CCN(C(=O)c4ccco4)CC3)ccc21	?	-6%	148%	/
Cc1nc(N(C)C)c2sc(=S)n(C)c2n1	-5%	7%	4µM*[single pt active]	>57
CC1CC(C)CN(C(=O)C(NS(=O)(=O)c2ccc3c(c2)oc(=O)n3C)C(C)C)C1 (configuration not stated)	-6%	13%	4µM*[single pt active]	>57
COc1ccc(-c2cc(-c3ccccc3O)[nH]n2)cc1OC	13µM*	8%	46%	/
COc1cccc(C2CC(c3ccc(C)cc3)n3nc(N)nc3N2)c1 (configuration not stated)	6%	12%	4µM*[single pt active]	>57
O=C(O)/C=C\c1c2ccc(=O)c(O)c-2oc2c(O)c(O)ccc12	?	2µM*	1.6µM*	>57
Nc1nc(SCC(=O)c2ccc(Oc3ccccc3)cc2)n[nH]1	?	21%	10µM*	>57
CCSc1ccc2c(c1)N(CCCN1CCN(C)CC1)c1ccccc1S2	15%[3.58 µM]	-3%[12.8 µM]	57%[12.8 µM]	>57
COc1ccccc1-n1c(SC)nc(O)cc1=O	-12%	11%	2.5µM*[single pt active]	>57
CSc1ccc2c(c1)N(CC[C@H]1CCCCN1C)c1ccccc1S2	10µM*	1%[12.8 µM]	68%[12.8 µM]	>57
CCC(C)NC(=O)CCS(=O)(=O)c1ccc2c(c1)n(C)c(=O)c(=O)n2C (configuration not stated)	-8%	13%	4µM*[single pt active]	>57
N[C@@H](CSC(=O)c1ccccc1)C(=O)O	-10%[8 µM]	-2%[5.75 µM]	4%[5.75 µM]	>57
O=C(NCc1ccc2c(c1)OCO2)c1cc2c(s1)CSC2	-3%	5%	13µM*[single pt active]	>57

Compound activity deposited in PubChem BioAssay by National Center for Advancing Translational Sciences (NCATS).
